# Reference: the supplement of paper PMC10037445
# The full ranking holds about 2,900 compounds; the median of “NF-kB SEAP reporter activity, fold change vs agonist alone” is about 0.99, and the highest 2% start at about 2.6. For the sample, the highest values were picked, then their nearest neighbours and some compounds at random.
# How the values were obtained:
# RAW-Dual [1] = assay: NF-kB SEAP reporter activity, fold change vs agonist alone; cytotoxicity flag (confluency mask): not cytotoxic; higher = enhanced NF-kB activity
# In short: (§1)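 Reporter activity is given as fold change relative to agonist-alone wells. To measure it, 50 nL of library stock was pin-tooled onto RAW-Dual macrophages (50,000 cells/well, DMEM, 384-well plates), a PRR agonist followed 1 h later, and cells stayed at 37 °C, 5% CO2. Twenty hours on, supernatant was assayed for IRF (QuantiLuc luminescence) and NF-κB (QuantiBlue, 620 nm absorbance), and wells under 70% of agonist-control IncuCyte confluency in both mask sets were marked cytotoxic.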
# RAW-Dual [2] = assay: NF-kB SEAP reporter activity, fold change vs agonist alone; higher = enhanced NF-kB activity
# In short: as §1
# RAW-Dual [3] = assay: NF-kB SEAP reporter activity, fold change vs agonist alone; cytotoxicity flag (confluency mask): cytotoxic (confluency <70% of control); higher = enhanced NF-kB activity
# In short: as §1
# [4] = agonist: ODN 1826 (TLR9) 0.5 ug/mL
# [5] = agonist: Pam2CSK4 (TLR2/6) 0.1 ug/mL
# [6] = agonist: Pam3CSK4 (TLR2/1) 0.1 ug/mL
# [7] = library stock concentration (final ~1000-fold dilution): 10 mM, cytotoxicity flag (confluency mask): not cytotoxic, agonist: Imiquimod (TLR7) […]
# [8] = library stock concentration (final ~1000-fold dilution): 10 mM, cytotoxicity flag (confluency mask): not cytotoxic, agonist: MPLA (TLR4) […]
# [9] = library stock concentration (final ~1000-fold dilution): 10 mM, cytotoxicity flag (confluency mask): cytotoxic (confluency <70% of control), agonist: Imiquimod (TLR7) […]
# [10] = library stock concentration (final ~1000-fold dilution): 10 mM, cytotoxicity flag (confluency mask): cytotoxic (confluency <70% of control), agonist: MPLA (TLR4) […]
smiles,measurement,setting,value
O=C(Nc1ccc(Cl)cc1)c1cc2ccccc2cc1OP(=O)(O)O (library stock concentration (final ~1000-fold dilution): 10 mM),NF-kB SEAP reporter activity,RAW-Dual [1]; agonist: LPS (TLR4) 0.1 ug/mL,1.08
same,NF-kB SEAP reporter activity,RAW-Dual [1]; [4],0.965
same,NF-kB SEAP reporter activity,RAW-Dual [1]; [5],0.931
same,NF-kB SEAP reporter activity,RAW-Dual [1]; [6],0.763
O=C(Nc1ccc(Cl)cc1)c1cc2ccccc2cc1OP(=O)(O)O,NF-kB SEAP reporter activity,RAW-Dual [2]; [7],0.877
same,NF-kB SEAP reporter activity,RAW-Dual [2]; [8],1.04
N=C(N)NCCCC1NC(=O)C(CCCCN)NC(=O)C(Cc2ccccc2)NC(=O)C(CC(=O)O)NC(=O)CNC1=O.O=C(O)C(F)(F)F (configuration not stated) (library stock concentration (final ~1000-fold dilution): 10 mM),NF-kB SEAP reporter activity,RAW-Dual [1]; agonist: LPS (TLR4) 0.1 ug/mL,1.07
same,NF-kB SEAP reporter activity,RAW-Dual [1]; [4],0.955
same,NF-kB SEAP reporter activity,RAW-Dual [1]; [5],1.13
same,NF-kB SEAP reporter activity,RAW-Dual [1]; [6],0.988
N=C(N)NCCCC1NC(=O)C(CCCCN)NC(=O)C(Cc2ccccc2)NC(=O)C(CC(=O)O)NC(=O)CNC1=O.O=C(O)C(F)(F)F (configuration not stated),NF-kB SEAP reporter activity,RAW-Dual [2]; [7],0.934
same,NF-kB SEAP reporter activity,RAW-Dual [2]; [8],1.07
COc1ncc(-c2cc(-c3ncc(CN4CC(C)OC(C)C4)o3)c3cn[nH]c3c2)cc1NS(C)(=O)=O (configuration not stated) (library stock concentration (final ~1000-fold dilution): 10 mM),NF-kB SEAP reporter activity,RAW-Dual [3]; agonist: LPS (TLR4) 0.1 ug/mL,5.18
same,NF-kB SEAP reporter activity,RAW-Dual [3]; [4],0.639
same,NF-kB SEAP reporter activity,RAW-Dual [3]; [5],1.01
same,NF-kB SEAP reporter activity,RAW-Dual [3]; [6],1.39
COc1ncc(-c2cc(-c3ncc(CN4CC(C)OC(C)C4)o3)c3cn[nH]c3c2)cc1NS(C)(=O)=O (configuration not stated),NF-kB SEAP reporter activity,RAW-Dual [2]; [9],0.604
same,NF-kB SEAP reporter activity,RAW-Dual [2]; [10],2.18
CN(CCNc1ccnc2cc(Cl)ccc12)CCNc1ccnc2cc(Cl)ccc12.Cl.Cl.Cl,NF-kB SEAP reporter activity,RAW-Dual [2]; [9],0.958
same,NF-kB SEAP reporter activity,RAW-Dual [2]; [10],2.39
CCN(CC)Cc1cc(Nc2ccnc3cc(Cl)ccc23)ccc1O.Cl.Cl.O.O (library stock concentration (final ~1000-fold dilution): 10 mM),NF-kB SEAP reporter activity,RAW-Dual [1]; agonist: LPS (TLR4) 0.1 ug/mL,0.419
same,NF-kB SEAP reporter activity,RAW-Dual [1]; [4],0.184
same,NF-kB SEAP reporter activity,RAW-Dual [1]; [5],0.719
same,NF-kB SEAP reporter activity,RAW-Dual [1]; [6],0.633
CN(CCNCc1cn(Cc2ccc(Cl)cc2)nn1)CCNc1ccnc2cc(Cl)ccc12.O=C(O)C(F)(F)F,NF-kB SEAP reporter activity,RAW-Dual [2]; [9],1.52
same,NF-kB SEAP reporter activity,RAW-Dual [2]; [10],2.19
Cc1ccc(NCCN(C)CCNc2ccnc3cc(Cl)ccc23)c2c(=O)c3ccccc3sc12 (library stock concentration (final ~1000-fold dilution): 2 mM),NF-kB SEAP reporter activity,RAW-Dual [1]; agonist: LPS (TLR4) 0.1 ug/mL,1.45
same,NF-kB SEAP reporter activity,RAW-Dual [1]; [4],1.04
same,NF-kB SEAP reporter activity,RAW-Dual [1]; [5],0.845
same,NF-kB SEAP reporter activity,RAW-Dual [1]; [6],1.06
CN(CCNc1ccnc2cc(Cl)ccc12)CCNc1ccnc2cc(Cl)ccc12.Cl.Cl.Cl (library stock concentration (final ~1000-fold dilution): 10 mM),NF-kB SEAP reporter activity,RAW-Dual [3]; agonist: LPS (TLR4) 0.1 ug/mL,4.28
same,NF-kB SEAP reporter activity,RAW-Dual [3]; [4],0.547
same,NF-kB SEAP reporter activity,RAW-Dual [3]; [5],1.63
same,NF-kB SEAP reporter activity,RAW-Dual [3]; [6],2.17
CCN(CCO)CCCC(C)Nc1ccnc2cc(Cl)ccc12.O=S(=O)(O)O (configuration not stated) (library stock concentration (final ~1000-fold dilution): 10 mM water),NF-kB SEAP reporter activity,RAW-Dual [1]; agonist: LPS (TLR4) 0.1 ug/mL,1.41
same,NF-kB SEAP reporter activity,RAW-Dual [1]; [4],0.252
same,NF-kB SEAP reporter activity,RAW-Dual [1]; [5],0.864
same,NF-kB SEAP reporter activity,RAW-Dual [1]; [6],0.763
CCN(CCO)CCCC(C)Nc1ccnc2cc(Cl)ccc12.O=S(=O)(O)O (configuration not stated),NF-kB SEAP reporter activity,"RAW-Dual [2]; library stock concentration (final ~1000-fold dilution): 10 mM water, cytotoxicity flag (confluency mask): not cytotoxic, agonist: Imiquimod (TLR7) […]",0.389
same,NF-kB SEAP reporter activity,"RAW-Dual [2]; library stock concentration (final ~1000-fold dilution): 10 mM water, cytotoxicity flag (confluency mask): not cytotoxic, agonist: MPLA (TLR4) […]",1.3
CN(CCNCc1cn(Cc2ccc(Cl)cc2)nn1)CCNc1ccnc2cc(Cl)ccc12.O=C(O)C(F)(F)F (library stock concentration (final ~1000-fold dilution): 10 mM),NF-kB SEAP reporter activity,RAW-Dual [3]; agonist: LPS (TLR4) 0.1 ug/mL,2.67
same,NF-kB SEAP reporter activity,RAW-Dual [3]; [4],0.269
same,NF-kB SEAP reporter activity,RAW-Dual [3]; [5],1.18
same,NF-kB SEAP reporter activity,RAW-Dual [3]; [6],1.87
Cc1ccc(NCCN(C)CCNc2ccnc3cc(Cl)ccc23)c2c(=O)c3ccccc3sc12,NF-kB SEAP reporter activity,"RAW-Dual [2]; library stock concentration (final ~1000-fold dilution): 2 mM, cytotoxicity flag (confluency mask): not cytotoxic, agonist: Imiquimod (TLR7) […]",0.907
same,NF-kB SEAP reporter activity,"RAW-Dual [2]; library stock concentration (final ~1000-fold dilution): 2 mM, cytotoxicity flag (confluency mask): not cytotoxic, agonist: MPLA (TLR4) […]",1.05
CCN(CC)Cc1cc(Nc2ccnc3cc(Cl)ccc23)ccc1O.Cl.Cl.O.O,NF-kB SEAP reporter activity,RAW-Dual [2]; [7],0.244
same,NF-kB SEAP reporter activity,RAW-Dual [2]; [8],0.82
Cc1cc2ncc(C(=O)NCC(C)(C)NCC(=O)N3CCCC3C#N)cn2n1 (configuration not stated) (library stock concentration (final ~1000-fold dilution): 10 mM),NF-kB SEAP reporter activity,RAW-Dual [1]; agonist: LPS (TLR4) 0.1 ug/mL,1.57
same,NF-kB SEAP reporter activity,RAW-Dual [1]; [4],0.997
same,NF-kB SEAP reporter activity,RAW-Dual [1]; [5],0.911
same,NF-kB SEAP reporter activity,RAW-Dual [1]; [6],0.96
Cc1cc2ncc(C(=O)NCC(C)(C)NCC(=O)N3CCCC3C#N)cn2n1 (configuration not stated),NF-kB SEAP reporter activity,RAW-Dual [2]; [7],0.977
same,NF-kB SEAP reporter activity,RAW-Dual [2]; [8],1.04
COc1ccccc1Nc1nc(-c2sc(NC(C)=O)nc2C)cs1 (library stock concentration (final ~1000-fold dilution): 10 mM),NF-kB SEAP reporter activity,RAW-Dual [1]; agonist: LPS (TLR4) 0.1 ug/mL,0.496
same,NF-kB SEAP reporter activity,RAW-Dual [1]; [4],0.464
same,NF-kB SEAP reporter activity,RAW-Dual [1]; [5],0.318
same,NF-kB SEAP reporter activity,RAW-Dual [1]; [6],0.245
COc1ccccc1Nc1nc(-c2sc(NC(C)=O)nc2C)cs1,NF-kB SEAP reporter activity,RAW-Dual [2]; [7],0.623
same,NF-kB SEAP reporter activity,RAW-Dual [2]; [8],0.687
CC(C)(OC1OC(CO)C(O)C(O)C1O)C1Cc2cc3ccc(=O)oc3cc2O1 (configuration not stated) (library stock concentration (final ~1000-fold dilution): 10 mM),NF-kB SEAP reporter activity,RAW-Dual [1]; agonist: LPS (TLR4) 0.1 ug/mL,1.14
same,NF-kB SEAP reporter activity,RAW-Dual [1]; [4],1.31
same,NF-kB SEAP reporter activity,RAW-Dual [1]; [5],1.27
same,NF-kB SEAP reporter activity,RAW-Dual [1]; [6],1.48
CC(C)(OC1OC(CO)C(O)C(O)C1O)C1Cc2cc3ccc(=O)oc3cc2O1 (configuration not stated),NF-kB SEAP reporter activity,RAW-Dual [2]; [7],1.21
same,NF-kB SEAP reporter activity,RAW-Dual [2]; [8],1.19
Cl.O=C1C2CCCCC2C(=O)N1CCCCN1CCN(c2nsc3ccccc23)CC1 (configuration not stated),NF-kB SEAP reporter activity,RAW-Dual [2]; [8],0.868
Cl.O=C1C2CCCCC2C(=O)N1CCCCN1CCN(c2nsc3ccccc23)CC1 (configuration not stated) (library stock concentration (final ~1000-fold dilution): 10 mM),NF-kB SEAP reporter activity,RAW-Dual [1]; agonist: LPS (TLR4) 0.1 ug/mL,0.671
same,NF-kB SEAP reporter activity,RAW-Dual [1]; [4],0.536
same,NF-kB SEAP reporter activity,RAW-Dual [1]; [5],0.848
same,NF-kB SEAP reporter activity,RAW-Dual [1]; [6],0.888
Cc1n[nH]c2ccc(-c3cncc(OCC(N)Cc4ccccc4)c3)cc12 (configuration not stated),NF-kB SEAP reporter activity,RAW-Dual [2]; [7],0.904
same,NF-kB SEAP reporter activity,RAW-Dual [2]; [8],0.967
Cc1n[nH]c2ccc(-c3cncc(OCC(N)Cc4ccccc4)c3)cc12 (configuration not stated) (library stock concentration (final ~1000-fold dilution): 10 mM),NF-kB SEAP reporter activity,RAW-Dual [1]; agonist: LPS (TLR4) 0.1 ug/mL,0.198
same,NF-kB SEAP reporter activity,RAW-Dual [1]; [4],0.962
same,NF-kB SEAP reporter activity,RAW-Dual [1]; [5],0.447
same,NF-kB SEAP reporter activity,RAW-Dual [1]; [6],1.01
